Compounds with a hit are over-represented: about 2.4% of the library has one in this group of screens.
POLB inh: qHTS Assay for Inhibitors of DNA Polymerase Beta; Pol beta primer extension/strand displacement, fluorescence kinetic; 340,000 compounds, 1.3% hits; Potency, µM (doses to about 114 µM), actives largely listed as inhibitors
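Reaction started by 50 nM substrate onto compound-treated Pol beta (10 nM, 15 min preincubation, room temperature); plates read at 0 min and 10 min. Normalized concentration-effect data fitted by four-parameter Hill equation.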
Pol eta inh-1: qHTS for Inhibitors of Polymerase Eta | Potency, µM (titrated, usually from 114 µM), usual class: inhibitors | recombinant Pol eta, fluorescent DNA replication assay | DNA polymerase eta (Homo sapiens), Q9Y253 | 390,000 compounds, 1.2% hits
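Fluorescent replication assay: 50 nM final substrate added after a 15 min room-temperature compound preincubation with 10 nM enzyme. Signal taken at 0 min and again at 10 min.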
WRN inhibitor: qHTS for Inhibitors of WRN Helicase; WRN helicase unwinding, fluorescent forked duplex, kinetic; Potency, µM (doses to about 114 µM), hits mostly inhibitors; 360,000 compounds, 0.46% hits; AID 651768, 2012; note: nearly all actives have a fitted effect of over 55% in size
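Fluorescence dequenching readout, ex 525 nm/em 598 nm, kinetic mode: forked duplex DNA (100 nM final) with adjacent fluorophore and quencher unwound by WRN (20 nM final) with 2 mM ATP. Compound preincubation 15 min, room temperature.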
FEN1 inh-1: qHTS Assay for the Inhibitors of Human Flap endonuclease 1 (FEN1) | Recombinant FEN1 flap cleavage, fluorescence, 15 min | 390,000 compounds, 0.35% hits | P39748 | Potency, µM (highest dose often 114 µM), actives largely listed as inhibitors; note: nearly all actives have a fitted effect of over 65% in size
Target sequence (P39748 whole entry, looked up): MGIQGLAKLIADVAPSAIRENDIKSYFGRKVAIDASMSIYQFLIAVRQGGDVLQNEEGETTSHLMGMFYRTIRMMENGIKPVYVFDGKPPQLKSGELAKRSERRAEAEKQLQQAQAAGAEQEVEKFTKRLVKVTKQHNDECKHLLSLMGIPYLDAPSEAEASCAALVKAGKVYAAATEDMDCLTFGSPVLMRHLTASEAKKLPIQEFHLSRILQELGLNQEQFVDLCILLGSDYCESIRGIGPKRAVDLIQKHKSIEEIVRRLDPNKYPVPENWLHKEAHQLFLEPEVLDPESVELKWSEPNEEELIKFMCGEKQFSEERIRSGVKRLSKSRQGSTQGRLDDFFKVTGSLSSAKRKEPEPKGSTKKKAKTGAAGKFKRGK
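FEN1 at 10 nM, compound pretreatment for 15 min (room temperature), 50 nM final substrate to initiate; endpoint reads at 0 and 15 min; DMSO-only plates used as vehicle background.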
POLI inh: qHTS for Inhibitors of Polymerase Iota | DNA polymerase iota (Homo sapiens), Q9UNA4 | Pol iota fluorescent replication assay, 10 min | Potency, µM (titrated, usually from 115 µM), hits mostly inhibitors | 390,000 compounds, 1% hits
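Fluorescent replication assay read twice, at 0 min and 10 min after adding 50 nM (final) substrate. Enzyme (10 nM) and compounds were first incubated 15 min at room temperature; enzyme-free buffer wells were negative controls.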
Pol kappa inh-1: qHTS for Inhibitors of Polymerase Kappa | Potency, µM (series often up to 107 µM), actives largely listed as inhibitors | DNA polymerase kappa (Homo sapiens), Q9UBT6 | 400,000 compounds, 0.53% hits | purified Pol kappa, fluorescent DNA synthesis assay, 10 min
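Fluorescent qHTS in 1536-well format: enzyme (10 nM) and compound sat 15 min at room temperature before 50 nM substrate (final) was added. Signal taken at 0 and 10 min; no-enzyme buffer wells were negative controls.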
TbPGK inh: qHTS for inhibitors of Phosphogylcerate Kinase: Hit Validation Screen. shares compounds with Pol kappa inh-1. AID 686980, 2013. Potency, µM (titrated, usually from 57.5 µM), most hits filed as inhibitors. 500 compounds, 79% hits. TbPGK coupled GAPDH assay, Kinase-Glo luminescence; note: nearly all actives have a fitted effect of over 65% in size
POLI cherry-pick: qHTS for Inhibitors of Polymerase Iota: Confirmatory Assay for Cherry-picked Compounds; shares compounds with Pol kappa inh-1; Pol iota primer extension, TAMRA/BHQ fluorescence; Potency, µM, usual class: inhibitors; 1,500 compounds, 77% hits; AID 720496, 2013
Pol kappa inh-2: qHTS for Inhibitors of Polymerase Kappa: Confirmatory Assay for Cherry-picked Compounds. shares compounds with Pol eta inh-1. purified Pol-kappa, fluorescent strand-displacement substrate. Potency, µM, actives largely listed as inhibitors. 920 compounds, 76% hits. AID 720501, 2013
Pol eta inh-2: qHTS for Inhibitors of Polymerase Eta: Confirmatory Assay for Cherry-picked Compounds. shares compounds with Pol eta inh-1. Pol eta primer extension, TAMRA/BHQ fluorescence, 10 min. Potency, µM, usual class: inhibitors. 2,600 compounds, 64% hits. AID 720502, 2013
FEN1 inh-2: qHTS Assay for the Inhibitors of FEN1: Confirmatory Assay for Cherry-picked Compounds; shares compounds with FEN1 inh-1; FEN1 flap cleavage, TAMRA/BHQ2 fluorogenic DNA substrate; Potency, µM, actives largely listed as inhibitors; 880 compounds, 79% hits; note: nearly all actives have a fitted effect of over 60% in size
Hits are given with their value; [ ] = dose if it differs, or a comment. Calls come from the whole dose curve; as a rule, active = well fitted curve in the direction sought with a large enough effect; inconclusive = small, poorly fitted or top-dose-only effect, or another doubt; inactive = no such curve, though single readings can be large; an effect the other way counts as inactive or inconclusive.

How did OCC(O)Cc1ccc2c(c1)OCO2 (stereo unspecified) do in these assays?
Pol kappa inh-1: inactive

Results for O=C1NC(=O)N(Cc2ccccc2)C(=O)/C1=C\c1ccco1 ?
POLB inh: 25µM; Pol eta inh-1: 20µM; WRN inhibitor: 32µM; FEN1 inh-1: 45µM; POLI inh: inconclusive; Pol kappa inh-1: 28µM; POLI cherry-pick: inconclusive; Pol eta inh-2: 34; FEN1 inh-2: 76

How did C[n+]1c(-c2ccccc2)c2cc(N)ccc2c2ccc(N)cc21 do in these assays?
POLB inh: 25µM; Pol eta inh-1: inconclusive; WRN inhibitor: 2.7µM; FEN1 inh-1: 11µM; POLI inh: 8.9µM; Pol kappa inh-1: 25µM; POLI cherry-pick: 17; Pol kappa inh-2: 2.4; Pol eta inh-2: 67; FEN1 inh-2: 9.5

How did COc1ccc(C[C@@H]2NC[C@H](O)[C@@H]2OC(C)=O)cc1 do in these assays?
Pol kappa inh-1: inactive[12 µM]

What do the screens show for `CC(Cc1ccc(OCC(=O)O)cc1)NCC(O)c1cccc(Cl)c1` (stereo unspecified)?
POLB inh: inactive; Pol eta inh-1: inactive; POLI inh: inactive; Pol kappa inh-1: inactive

What do the screens show for `O=C(N/N=C/c1c(O)n(Cc2ccco2)c(=O)[nH]c1=O)c1ccccc1O`?
POLB inh: inactive; Pol eta inh-1: 14.1µM; WRN inhibitor: inconclusive; FEN1 inh-1: inactive; POLI inh: 28.2µM; Pol kappa inh-1: 79.4µM; Pol eta inh-2: 30.1

How did Cn1cccc1/C=C1/C(=O)NC(=S)N(Cc2ccc(F)cc2)C1=O do in these assays?
POLB inh: inconclusive; Pol eta inh-1: 13µM; WRN inhibitor: 56µM; FEN1 inh-1: inactive; POLI inh: 20µM; Pol kappa inh-1: inconclusive; POLI cherry-pick: 21; Pol eta inh-2: 11; FEN1 inh-2: inconclusive

What do the screens show for `CN1C(=O)C(=Cc2ccc(N3CCCCCC3)o2)C(=O)N(C)C1=S`?
POLB inh: inconclusive; Pol eta inh-1: inconclusive; WRN inhibitor: inactive; FEN1 inh-1: inactive; POLI inh: inconclusive; Pol kappa inh-1: inactive

What do the screens show for `O=C1C=C(N2CC2)c2ccccc2C1=O`?
Pol eta inh-1: 8.91µM; WRN inhibitor: 44.7µM; POLI cherry-pick: 47.4; Pol eta inh-2: 30.1

What do the screens show for `Cn1cccc1/C=C1/C(=O)NC(=O)N(Cc2ccccc2)C1=O`?
POLB inh: inactive; Pol eta inh-1: inconclusive; WRN inhibitor: inconclusive; FEN1 inh-1: inactive; POLI inh: 15.8µM; Pol kappa inh-1: 79.4µM; Pol eta inh-2: 75.7

How did COc1cc(CC(=O)OCC2=C[C@H]3[C@@H]4C(C)(C)[C@]4(OC(C)=O)[C@H](OC(=O)Cc4ccccc4)[C@@H](C)[C@]3(O)[C@@H]3C=C(C)C(=O)[C@@]3(O)C2)ccc1O do in these assays?
Pol kappa inh-1: inactive

What do the screens show for `Cc1cccc(N2C(=O)NC(=O)/C(=C\c3cc(C)n(-c4sc5c(c4C#N)CCCC5)c3C)C2=O)c1C`?
POLB inh: inconclusive; Pol eta inh-1: 20µM; WRN inhibitor: inconclusive; FEN1 inh-1: inactive; POLI inh: 20µM; Pol kappa inh-1: inactive; Pol eta inh-2: 30.1

What do the screens show for `C[C@@H]1Cc2c(Cl)cc(C(=O)N[C@H](Cc3ccccc3)C(=O)O)c(O)c2C(=O)O1`?
Pol kappa inh-1: inactive

How did COc1ccc(N2C(=O)/C(=C/c3ccc(C)o3)C(=O)NC2=S)c(OC)c1 do in these assays?
POLB inh: 39.8µM; Pol eta inh-1: 10µM; WRN inhibitor: inconclusive; FEN1 inh-1: inconclusive; POLI inh: 11.2µM; Pol kappa inh-1: 50.1µM; POLI cherry-pick: 47.4; Pol kappa inh-2: 3.36; Pol eta inh-2: 16.9

What do the screens show for `CN1C(=O)NC(=O)/C(=C/c2ccc([N+](=O)[O-])o2)C1=O`?
POLB inh: 32µM; Pol eta inh-1: 3.5µM; WRN inhibitor: inconclusive; FEN1 inh-1: 25µM; POLI inh: inconclusive; Pol kappa inh-1: 22µM; TbPGK inh: 2.6µM; POLI cherry-pick: 6; Pol eta inh-2: 4.3; FEN1 inh-2: 34

How did Cc1c(N=Cc2c(O)n(Cc3ccccc3)c(=O)[nH]c2=O)c(=O)n(-c2ccccc2)n1C do in these assays?
POLB inh: inactive; Pol eta inh-1: inactive; WRN inhibitor: inactive; FEN1 inh-1: inactive; POLI inh: inactive; Pol kappa inh-1: inactive

How did COC1C(O)C(C)O[C@@H](OC2CC[C@@]3(C)C4CC[C@]5(C)C(C6=CC(=O)OC6)CC[C@@]5(O)C4CC[C@@H]3C2)C1O (stereo partly specified) do in these assays?
Pol kappa inh-1: inactive

Results for CCCCn1c(NS(=O)(=O)c2ccccc2)c(C(=O)OCC)c2nc3ccccc3nc21 ?
POLB inh: inactive; Pol eta inh-1: inconclusive; WRN inhibitor: inactive; FEN1 inh-1: inactive; POLI inh: inactive; Pol kappa inh-1: inactive

What do the screens show for `CC1(C)OC(c2ccccc2)=C/C(=C/C=C2C(=O)NC(=S)NC2=O)O1`?
POLB inh: 50µM; Pol eta inh-1: inconclusive; WRN inhibitor: 8.9µM; FEN1 inh-1: inconclusive; POLI inh: inconclusive; Pol kappa inh-1: inconclusive; POLI cherry-pick: 67; Pol eta inh-2: 76; FEN1 inh-2: 85

Bioassay records deposited in PubChem by National Center for Advancing Translational Sciences (NCATS).
